Experimental data: the supplement of paper PMC7366291
Structures can show the parent of a compound that is named as a salt. ± gives the standard deviation or the standard deviation of the averaged measurements.

Experiments:
Settings in all cases: 25 µM; exposure: 24-48 hpf
[1] = system: Danio rerio Tg(wt1b:EGFP) embryo, pronephros; test: glomerular separation, fold change vs DMSO control; higher = glomeruli further apart (abnormal)
In short: (§1)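 Dechorionated Tg(wt1b:EGFP) zebrafish embryos were exposed to 25 μM compound in 0.5% DMSO, HEPES-buffered E3 with 0.003% PTU, from 24 to 48 hpf at 28.5°C. Pronephroi were imaged dorsally in agarose-filled 96-well plates (470 nm, 10 z-slices). On maximum projections, 16 reference points were set manually in Fiji and a macro computed distances and angles. Values more than 2 SD from the feature mean were excluded. Each feature is a fold change relative to the mean of same-day DMSO controls.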

[2] = system: Danio rerio Tg(wt1b:EGFP) embryo, pronephros; test: glomerular width (mean of left and right), fold change vs DMSO control; higher = wider glomerulus
In short: as §1

[3] = system: Danio rerio Tg(wt1b:EGFP) embryo, pronephros; test: fraction of imaged embryos annotated as normal kidney; higher = less nephrotoxic; extreme values may be limits of the assay
In short: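 Tricaine-anaesthetised Tg(wt1b:EGFP) zebrafish larvae were oriented dorsally in agarose-filled 96-well plates, and their pronephroi were recorded by widefield fluorescence at 470 nm in 10 z-slices. Before this, the dechorionated embryos had been exposed in 12-well plates to 25 μM compound in 0.5% DMSO and 5 mM HEPES-buffered E3 with 0.003% PTU, from 24 to 48 hpf at 28.5°C. Maximum projections were annotated manually for each embryo, and the read-out is the fraction per treatment classed as normal kidney.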

[4] = system: Danio rerio Tg(wt1b:EGFP) embryo, pronephros; test: pronephric angle neck segment to proximal convoluted tubule (mean of left and right), fold change vs DMSO control; higher = larger pronephric angle
In short: as §1

Structure (SMILES) | glomerular separation [1] | glomerular width [2] | fraction of imaged embryos annotated as normal kidney [3] | pronephric angle neck segment [4]
CO[C@H]1C[C@H](O[C@H]2[C@H](C)[C@@H](O[C@@H]3O[C@H](C)C[C@H](N(C)C)[C@H]3OC(C)=O)[C@@H](C)C[C@@]3(CO3)C(=O)[C@H](C)[C@@H](OC(C)=O)[C@@H](C)[C@@H](C)OC(=O)[C@@H]2C)O[C@@H](C)[C@@H]1OC(C)=O [Troleandomycin] | 1.39 ± 0.74 | 1.12 ± 0.066 | 0.917 | 0.969 ± 0.019
N=C(N)NCC1COC2(CCCCC2)O1 (configuration not stated) [Guanadrel sulfate] | 0.935 ± 0.45 | 1.02 ± 0.071 | 0.75 | 0.992 ± 0.012
C[C@H]1[C@H](NC(=O)/C(=N\OC(C)(C)C(=O)O)c2csc(N)n2)C(=O)N1S(=O)(=O)O [Aztreonam] | 0.857 ± 0.2 | 1.143 ± 0.0015 | 0.917 | 0.9634 ± 0.0095
C[C@H](O)C(=O)Nc1c(I)c(C(=O)NC(CO)CO)c(I)c(C(=O)NC(CO)CO)c1I [Iopamidol] | 0.92 ± 0.3 | 0.9773 ± 0.007 | 0.833 | 1.01 ± 0.038
C[C@]12CC[C@@H]3c4ccc(O)cc4CC[C@H]3[C@@H]1C[C@@H](O)[C@@H]2O [Estriol] | 0.626 ± 0.2 | 1.03 ± 0.042 | 0.917 | 1.026 ± 0.0015
O=C(CCCN1CCN(c2ccccn2)CC1)c1ccc(F)cc1 [Azaperone] | 1.11 ± 0.43 | 0.925 ± 0.039 | 0.833 | 1 ± 0.019
c1ccc2c(CC3=NCCN3)cccc2c1 [Naphazoline hydrochloride] | 1.17 ± 0.54 | 1 ± 0.0079 | 1 | 1.006 ± 0.0059
C=C(NC(=O)C(=C)NC(=O)c1csc(C2=N[C@@H]3c4csc(n4)[C@H]4NC(=O)c5csc(n5)[C@H]([C@](C)(O)[C@@H](C)O)NC(=O)[C@H]5CSC(=N5)/C(=C/C)NC(=O)[C@H]([C@@H](C)O)NC(=O)c5csc(n5)[C@]3(CC2)NC(=O)[C@H](C)NC(=O)C(=C)NC(=O)[C@H](C)NC(=O)[C@H]([C@@H](C)CC)N[C@@H]2C=Cc3c([C@H](C)O)cc(nc3[C@H]2O)C(=O)O[C@@H]4C)n1)C(N)=O [Thiostrepton] | 1.02 ± 0.32 | 1.02 ± 0.056 | 0.917 | 1.01 ± 0.12
C1N2CN3CN1CN(C2)C3 [Methenamine] | 0.642 ± 0.2 | 0.975 ± 0.051 | 0.917 | 0.994 ± 0.029
CC(=O)c1ccc2c(c1)N(CCCN(C)C)c1ccccc1S2 [Acetopromazine maleate salt] | 0.953 ± 0.23 | 0.924 ± 0.071 | 1 | 0.969 ± 0.02
O=C(NCC1CCCCN1)c1cc(OCC(F)(F)F)ccc1OCC(F)(F)F (configuration not stated) [Flecainide acetate] | 0.977 ± 0.32 | 1.03 ± 0.022 | 0.75 | 0.961 ± 0.023
CN(C)c1nc(N(C)C)nc(N(C)C)n1 [Altretamine] | 0.998 ± 0.46 | 0.923 ± 0.011 | 0.917 | 1.06 ± 0.062
CCCCCCCN(CC)CCCC(O)c1ccc(NS(C)(=O)=O)cc1 (configuration not stated) [Ibutilide fumarate] | 0.897 ± 0.24 | 1.0672 ± 0.00094 | 1 | 0.961 ± 0.086
O=C1c2c(O)cccc2Cc2cccc(O)c21 [Anthralin] | 0.949 ± 0.28 | 0.986 ± 0.02 | 0.909 | 1.06 ± 0.014
COC(=O)Nc1nc2ccc(SC(C)C)cc2[nH]1 [Methiazole] | 3.98 ± 1.2 | 0.49428 ± 0.00044 | 0 | 1.95 ± 0.046
Cc1cccc(C)c1NC(=O)CN1CCN(CCCC(c2ccc(F)cc2)c2ccc(F)cc2)CC1 [Lidoflazine] | 3 ± 1.2 | 0.667 ± 0.014 | 0.167 | 0.988 ± 0.13
CC(C)NC[C@@H](O)COc1cccc2ccccc12 [(R)-Propranolol hydrochloride] | 1.07 ± 0.46 | 0.963 ± 0.013 | 0.833 | 0.98475 ± 0.00073
OCCOCCN1CCN(C2=Nc3ccccc3Sc3ccccc32)CC1 [Quetiapine hemifumarate] | 0.872 ± 0.15 | 1.07 ± 0.066 | 0.917 | 0.98617 ± 0.00072
Cc1cc(C(C)(C)C)c(O)c(C)c1CC1=NCCN1 [Oxymetazoline hydrochloride] | 1.08 ± 0.39 | 1.03 ± 0.078 | 0.833 | 0.976 ± 0.042
C[C@H](N[C@@H](CCc1ccccc1)C(=O)O)C(=O)N1CCC[C@H]1C(=O)O [Enalaprilat dihydrate] | 1.03 ± 0.34 | 1 ± 0.012 | 1 | 1.01 ± 0.025
O=S(=O)(O)c1cc(O)ccc1O [Ethamsylate] | 1.12 ± 0.45 | 0.89 ± 0.079 | 0.917 | 0.9847 ± 0.0033
CCN(CC)Cc1cc(Nc2ccnc3cc(Cl)ccc23)ccc1O [Amodiaquin dihydrochloride dihydrate] | 0.602 ± 0.18 | 0.999 ± 0.012 | 0.917 | 0.957 ± 0.016
Cc1onc(-c2ccccc2)c1-c1ccc(S(N)(=O)=O)cc1 [Valdecoxib] | 0.816 ± 0.3 | 1.13 ± 0.019 | 0.917 | 0.9437 ± 0.0089
CCC[C@@H]1C[C@@H](C(=O)N[C@@H]([C@H]2O[C@H](SC)[C@H](O)[C@@H](O)[C@H]2O)[C@@H](C)O)N(C)C1 [Lincomycin hydrochloride] | 0.865 ± 0.33 | 0.984 ± 0.037 | 0.917 | 0.9548 ± 0.0043
CC[N+](CC)(CC)CCC(O)(c1ccccc1)C1CCCCC1 (configuration not stated) [Tridihexethyl chloride] | 1.14 ± 0.4 | 0.925 ± 0.012 | 0.818 | 1.04 ± 0.026
CCCN(CCC)S(=O)(=O)c1ccc(C(=O)O)cc1 [Probenecid] | 1.41 ± 0.61 | 0.907 ± 0.091 | 0.833 | 0.915 ± 0.028
NNc1nncc2ccccc12 [Hydralazine hydrochloride] | 1.14 ± 0.53 | 1.04 ± 0.041 | 0.818 | 1.02 ± 0.039

Structure (SMILES) | glomerular separation [1] | glomerular width [2] | fraction of imaged embryos annotated as normal kidney [3] | pronephric angle neck segment [4]
Cc1nc2n(c(=O)c1CCN1CCC(c3noc4cc(F)ccc34)CC1)CCCC2 [Risperidone] | 0.741 ± 0.16 | 1.04 ± 0.043 | 1 | 0.974 ± 0.021
CO[C@@]1(NC(=O)Cc2cccs2)C(=O)N2C(C(=O)O)=C(COC(N)=O)CS[C@@H]21 [Cefoxitin sodium salt] | 0.796 ± 0.27 | 0.975 ± 0.012 | 0.833 | 0.968 ± 0.04
CNCC(O)c1ccc(OC(=O)C(C)(C)C)c(OC(=O)C(C)(C)C)c1 (configuration not stated) [Dipivefrin hydrochloride] | 0.794 ± 0.16 | 1.04 ± 0.036 | 0.833 | 1.03 ± 0.081
CC[N+](CC)(CC(=O)Nc1c(C)cccc1C)Cc1ccccc1 [Denatonium benzoate] | 0.973 ± 0.36 | 0.844 ± 0.018 | 0.917 | 0.99113 ± 0.00026
NCc1ccccc1CC(=O)N[C@@H]1C(=O)N2C(C(=O)O)=C(CSc3nnnn3CC(=O)O)CS[C@H]12 [Ceforanide] | 1.15 ± 0.8 | 0.949 ± 0.091 | 0.833 | 1.08 ± 0.038
C[C@H](CCC(=O)O)[C@H]1CC[C@H]2[C@@H]3CC[C@@H]4C[C@H](O)CC[C@]4(C)[C@H]3CC[C@]12C [Lithocholic acid] | 1.26 ± 0.64 | 0.839 ± 0.085 | 0.364 | 0.929 ± 0.046
Clc1ccc(C(Cn2ccnc2)OCc2ccsc2Cl)c(Cl)c1 (configuration not stated) [Tioconazole] | 1.29 ± 0.51 | 0.965 ± 0.013 | 0.417 | 1.21 ± 0.085
O=C(O)c1cn(C2CC2)c2cc(N3CCNCC3)c(F)cc2c1=O [Ciprofloxacin hydrochloride monohydrate] | 0.914 ± 0.36 | 0.94012 ± 0.00024 | 0.833 | 0.988 ± 0.023
O=S(=O)(O)CCS [Mesna] | 0.716 ± 0.21 | 1.07 ± 0.057 | 1 | 1.07 ± 0.047
CC[C@H]1OC(=O)C[C@@H](O)[C@H](C)[C@@H](O[C@@H]2O[C@H](C)[C@@H](O[C@H]3C[C@@](C)(O)[C@@H](O)[C@H](C)O3)[C@H](N(C)C)[C@H]2O)[C@@H](CC=O)C[C@@H](C)C(=O)/C=C/C(C)=C/[C@@H]1CO[C@@H]1O[C@H](C)[C@@H](O)[C@@H](OC)[C@H]1OC [Tylosin] | 0.911 ± 0.28 | 0.983 ± 0.0057 | 0.833 | 1.005 ± 0.0099
Nc1cc(C(Cl)=C(Cl)Cl)c(S(N)(=O)=O)cc1S(N)(=O)=O [Clorsulon] | 0.798 ± 0.23 | 0.948 ± 0.062 | 0.917 | 0.935 ± 0.044
Nc1nc(/C(=C/CC(=O)O)C(=O)N[C@@H]2C(=O)N3C(C(=O)O)=CCS[C@H]23)cs1 [Ceftibuten] | 0.515 ± 0.17 | 1.016 ± 0.0039 | 1 | 0.963 ± 0.019
COc1ccccc1OCCNCC(O)COc1cccc2[nH]c3ccccc3c12 (configuration not stated) [Carvedilol] | 1.02 ± 0.41 | 1.048 ± 0.0037 | 0.8 | 0.958 ± 0.019
COC(=O)Nc1nc2cc(Sc3ccccc3)ccc2[nH]1 [Fenbendazole] | 4 ± 2.6 | 0.568 ± 0.027 | 0 | 1.8 ± 0.13
COc1ccc2[nH]cc(CCNC(C)=O)c2c1 [Melatonin] | 0.974 ± 0.26 | 0.989 ± 0.026 | 0.917 | 1.02 ± 0.056
CCN(CC)C(=O)/C(C#N)=C/c1cc(O)c(O)c([N+](=O)[O-])c1 [Entacapone] | 1.88 ± 1.4 | 0.938 ± 0.17 | 0.583 | 1.28 ± 0.14
CCn1cc(C(=O)O)c(=O)c2cc(F)c(N3CCNC(C)C3)c(F)c21 (configuration not stated) [Lomefloxacin hydrochloride] | 1.54 ± 1.1 | 0.974 ± 0.12 | 0.5 | 1.12 ± 0.037
CCCCCCNC(=O)n1cc(F)c(=O)[nH]c1=O [Carmofur] | 8.71 ± 3.1 | 0.552 ± 0.03 | 0 | 1.72 ± 0.072
CN(C)CCN1C(=O)c2ccccc2N(C)c2ccccc21 [Dibenzepine hydrochloride] | 1.21 ± 0.68 | 1.08 ± 0.047 | 0.75 | 0.967 ± 0.086
CCCNC(C)C(=O)Nc1ccccc1C (configuration not stated) [Prilocaine hydrochloride] | 1.28 ± 1.1 | 0.947 ± 0.032 | 0.75 | 1.02 ± 0.081
CC[C@@H]1C(=O)OC[C@@H]1Cc1cncn1C [Pilocarpine nitrate] | 1.19 ± 0.19 | 1.04 ± 0.051 | 0.667 | 1.02 ± 0.021
CC1(C)O[C@@H]2C[C@H]3[C@@H]4C[C@H](F)C5=CC(=O)CC[C@]5(C)[C@H]4[C@@H](O)C[C@]3(C)[C@]2(C(=O)CO)O1 [Flurandrenolide] | 1.09 ± 0.49 | 1.08 ± 0.04 | 0.333 | 0.979 ± 0.1
CCN[C@H]1CN(CCCOC)S(=O)(=O)c2sc(S(N)(=O)=O)cc21 [Brinzolamide] | 1.47 ± 0.71 | 1.053 ± 0.0011 | 0.5 | 1.1 ± 0.069
CCN1CCN(c2cc3c(cc2F)c(=O)c(C(=O)O)cn3C2CC2)CC1 [Enrofloxacin] | 0.888 ± 0.34 | 1.07 ± 0.12 | 0.917 | 1.01 ± 0.037
CCOC(=O)OC(C)OC(=O)[C@@H]1N2C(=O)[C@@H](NC(=O)[C@H](N)c3ccccc3)[C@H]2SC1(C)C (some centres not stated) [Bacampicillin hydrochloride] | 0.948 ± 0.29 | 1.01 ± 0.017 | 0.917 | 0.968 ± 0.034
C=CCOc1ccccc1OCC(O)CNC(C)C (configuration not stated) [Oxprenolol hydrochloride] | 0.751 ± 0.34 | 1.002 ± 0.0059 | 0.75 | 1.0054 ± 0.00047
